Pf growth 96h: P. falciparum growth inhibition at 96 hours | P. falciparum luciferase reporter growth, 96 h | Potency, µM (highest dose often 28.7 µM), inactives show at the highest dose activity change, negative = inhibition, hits mostly inhibitors | hit rate 6.9% among 320,000 | AID 504834
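Erythrocytes infected with luciferase-expressing P. falciparum were dispensed at 2% hematocrit and 0.05% parasitemia (final), then incubated with compounds 96 hours at 37 C in 5% CO2. Luminescence after detection reagent addition reported growth.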
HCV inhibitor: HCV inhibition; hit rate 3.4% among 340,000; Potency, µM (series often up to 41.8 µM), inactives show top-dose activity change, negative = inhibition, hits mostly inhibitors; Huh7.5.1 HCVcc-Cre infection, luciferase reporter, 44 h; AID 651820
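1,000 cells/well; 4 h culture; + compound; + HCVcc-Cre (~0.5 moi); 44 h; luciferase substrate, RT 15 min; read 15 sec.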
AMA1-RON2 inh: disrupts binding of P. falciparum AMA1 to RON2; AlphaScreen AMA1-biotinylated RON2 peptide binding; Potency, µM (highest dose often 58.2 µM), inactives show top-dose activity change, negative = inhibition, actives largely listed as inhibitors; AID 720542; hit rate 0.2% among 360,000;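 note: 0% = vehicle wells and -100% = peptide control; nearly all actives have a fitted effect of over 45% in size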
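AMA1 (3D7) with his tag at 25 nM final met compounds first, then biotinylated RON2 peptide at 25 nM; detection used donor plus acceptor beads, 10 µg/mL apiece, read by AlphaScreen after 30 min at room temperature.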
Pf growth 48h: inhibits P. falciparum growth in the first generation, 48 h; hit rate 5.9% among 310,000; P. falciparum luciferase growth in erythrocytes, 48 h; Potency, µM (titrated, usually from 28.7 µM), without a hit: at the top dose activity change, negative = inhibition, most hits filed as inhibitors; AID 504832
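Read-out is firefly luciferase luminescence from an integrated reporter in P. falciparum, so falling signal marks reduced parasite growth. Infected erythrocytes were at 2% hematocrit and 0.1% parasitemia (final) in Albumax-supplemented RPMI 1640.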
AmpC inh detg: AmpC beta-lactamase inhibition with detergent present; hit rate 0.041% among 370,000; P00811; AmpC hydrolysis of nitrocefin, absorbance 480 nm, 0.01% Triton; Potency, µM (highest dose often 114 µM), without a hit: top-dose activity change, negative = inhibition, actives largely listed as inhibitors; AID 485294;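 note: 0% = no-compound wells and -100% = no-enzyme wells; nearly all actives have a fitted effect of over 25% in size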
Target sequence (P00811 whole entry, looked up): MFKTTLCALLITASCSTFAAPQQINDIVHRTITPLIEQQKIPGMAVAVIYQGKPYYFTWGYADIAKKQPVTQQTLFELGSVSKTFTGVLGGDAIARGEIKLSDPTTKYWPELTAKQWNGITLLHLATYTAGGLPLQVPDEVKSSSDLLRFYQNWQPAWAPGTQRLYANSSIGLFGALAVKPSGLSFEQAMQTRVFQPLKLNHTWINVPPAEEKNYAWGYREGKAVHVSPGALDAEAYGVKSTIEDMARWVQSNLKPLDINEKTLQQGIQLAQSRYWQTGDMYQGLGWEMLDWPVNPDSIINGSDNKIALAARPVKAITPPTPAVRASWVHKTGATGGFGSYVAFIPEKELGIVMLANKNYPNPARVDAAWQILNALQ
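20 mM phosphate pH 7.0 + 0.01% (detergent screen) or 0.0001% Triton X-100; 5.3 nM AmpC reagent; cpd preinc 15 min RT; nitrocefin (800 uM stock) to start; A480 q20 s × 4 min; Activity was normalised to no-enzyme and no-compound control wells.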
AmpC inh no detg: AmpC beta-lactamase inhibition without detergent. P00811. AmpC nitrocefin hydrolysis, absorbance 480 nm, 0.0001% Triton. Potency, µM (top dose mostly 57.1 µM), for the others: at the top dose activity change, negative = inhibition, usual class: inhibitors. hit rate 0.52% among 330,000. AID 485341;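 note: plate controls were no compound for no effect and no enzyme for full effect; nearly all actives have a fitted effect of over 20% in size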
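20 mM phosphate pH 7.0 + 0.01% (detergent screen) or 0.0001% Triton X-100; 5.3 nM AmpC reagent; cpd preinc 15 min RT; nitrocefin (800 uM stock) to start; A480 q20 s × 4 min; Activity was normalised to no-enzyme and no-compound control wells.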
The depositor's hits bear a star; ? = inconclusive; · = not tested or not shown; [ ] = another dose, or the depositor's remark. Shown are actives, neighbours in structure and some others; about 11% of the full set was active somewhere. Calls come from the whole dose curve; as a rule, active = well fitted curve in the direction sought with a large enough effect; inconclusive = small, poorly fitted or top-dose-only effect, or another doubt; inactive = no such curve, though single readings can be large; an effect the other way counts as inactive or inconclusive. Unless noted, % is set by controls: 0 for no effect and ±100 for the full control effect; potency is the fitted concentration of half-maximal effect.

SMILES	Pf growth 96h	HCV inhibitor	AMA1-RON2 inh	Pf growth 48h	AmpC inh detg	AmpC inh no detg
COCCNC(=O)c1csc(Nc2cccc3ccccc23)n1	?	-13%	1%	?	-15%	0%
CCN(CC)C(=O)CSc1nnc2[nH]c(=O)cc(C)n12	·	·	·	·	-9%	·
COc1cc(C=O)ccc1OCC(=O)N1CCCC1	9.3µM*	13%	15%	3%	3%	-23%
c1cnc(-c2noc(CN3CCN(C4C5CC6CC(C5)CC4C6)CC3)n2)cn1 (configuration not stated)	-3%	4%	19%	7%	-2%	-13%
CC(C)Oc1ccccc1/C=N/NC(=O)c1ccccc1Cl	7%	-21%	72%	8%	?	-10%
CCc1nc2cccnc2n1-c1ccc(CC(=O)Nc2ccc(C)cc2)cc1	·	·	·	·	1%	·
CC(=O)C1=C(C)Nc2ncnn2C1c1cccc(OCc2ccccc2)c1 (configuration not stated)	0%	1%	5%	10µM*	?	-1%
CCN(CC)S(=O)(=O)c1ccc2oc(C(=O)N3CCOCC3)c(C)c2c1	?	-9%	4%	-29%	-7%	33%
CCn1ncc(Br)c1C(=O)Nc1ccc(F)cc1F	13%	10%	6%	6%	-1%	0.32µM*
CCCC(c1nnnn1CCC(C)C)N1CCC(C(N)=O)CC1 (configuration not stated)	9.3µM*	-4%	-17%	12µM*	-6%	108%
Cc1ccc(CNC(C)c2ccccc2)s1 (configuration not stated)	·	·	·	·	-2%	·
CCOC(=O)Cn1nc(C)c2ccccc2c1=O	·	9%	5%	16%	?	-16%
CCCCN(CC(O)COc1cccc(C)c1)CC(O)COc1cccc(C)c1 (configuration not stated)	1.9µM*	-20%	-5%	?	-6%	11%
CC(C)n1nnnc1SCC(=O)NC1CCCC1	5.2µM*	8%	3%	51%	-6%	1%
CC1CCCN(CCCNC(=O)c2cn(C)c3ccc(S(=O)(=O)N(C)C4CCCCC4)cc3c2=O)C1 (configuration not stated)	21%	0%	-9%	13µM*	1%	-7%
Cc1cccc(CCn2c(=O)c3ccccc3n(CC(=O)Nc3ccccc3F)c2=O)c1	·	·	·	·	17%	·
O=[N+]([O-])c1ccc(-c2csc(NN=C3CCCC3)n2)cc1	?	8.9µM*	-9%	0%	-4%	-10%
C/C(=N/NC(=O)CSc1nc2ccccc2s1)c1ccncc1	1%	8%	-1%	-29%	-7%	-8%
CCc1ccccc1N1C(=O)C(Cl)=C(N2CCOCC2)C1=O	1.5µM*	-9%	9%	1%	?	-10%
COCCN=C1NN=C(c2cc(C)n(CC3CCCO3)c2C)CS1 (configuration not stated)	9.3µM*	-26%	43%	?	-1%	4%[2.29 µM]
O=C1CC(O)(c2ccccc2)C(c2ccccc2)=C1c1ccccc1 (configuration not stated)	12µM*	-12%	-11%	10µM*	-7%	-26%
FC(F)(F)c1nnc2c(Sc3ccccc3)nc3ccc(Cl)cc3n12	?	11µM*	-6%	?	-2%	-20%
CCOC(=O)c1sc(NC(=O)CSc2nc3c(c(=O)n2-c2ccc(F)cc2)SCC3)c(C(=O)OCC)c1C	2.9µM*	-4%[8.37 µM]	·	2.6µM*	1%	-13%
Cc1cc(NC(c2cccnc2)c2ccc3cccnc3c2O)no1 (configuration not stated)	4.1µM*	2.5µM*	20µM*	2.1µM*	-9%	-22%
N=c1c(C(=O)NCC2CCCO2)cc2c(=O)n3ccccc3nc2n1Cc1ccc(F)cc1 (configuration not stated)	?	?	15%	?	-4%	28%
SMILES	Pf growth 96h	HCV inhibitor	AMA1-RON2 inh	Pf growth 48h	AmpC inh detg	AmpC inh no detg
CCOC(=O)c1cccc(NC(=O)c2ccc(NC(=O)C3CCCO3)cc2)c1 (configuration not stated)	7.4µM*	-25%	-4%	?	-15%	-2%
COc1cccc(-n2c(SCc3ccc(F)cc3)nc3c([nH]c4ccccc43)c2=O)c1	·	·	·	·	6%	·
COC(=O)CC1Oc2ccc(F)cc2-n2cc(-c3ccc(C)cc3)nc21 (configuration not stated)	·	·	·	·	1%	·
Cc1cc(C(=O)N/N=C/C(Cl)=C/c2ccccc2)c(C)o1	10µM*	-27%	12%	9.3µM*	4%	-41%
OC[C@H]1O[C@@H](n2cnc3c(NCc4ccco4)ncnc32)[C@H](O)[C@@H]1O	·	18µM*	5%	·	·	·
COc1cccc(NC(=O)c2cnc(SCC(=O)N3CCOCC3)n(C)c2=O)c1	·	·	·	·	4%	·
CN(C)CCNC(=O)c1ccc(Cn2c(=O)c3cccn3c3cccnc32)cc1	·	·	·	·	-6%	·
COc1ccc(C(CCN2CCOCC2)c2c(OC)cc(OC)c3c(-c4ccccc4)cc(=O)oc23)cc1 (configuration not stated)	·	32µM*	-21%	·	·	167%
Cc1cccc(/C=C2/SC(=O)N(Cc3ccccc3)C2=O)n1	2.6µM*	9%	26%	·	1%	-5%
Fc1cccc(Cl)c1CNc1n[nH]c(-c2ccco2)n1	·	·	·	·	-7%	·
CCOc1ccccc1Nc1cc(-c2ccccc2)nc(C)n1	·	·	·	·	14%	·
COc1ccc(-c2nc(C)c(C(C)=O)n2O)cc1	4.7µM*	-6%	-15%	10%	1%	-16%
Cc1nn(-c2ccc(N3CCCC3)nn2)c(C)c1CCC(=O)NCc1ccccc1F	·	·	·	·	-11%	·
Clc1ccc(CCNC(c2cccc(Cl)c2)c2nnc(-c3ccccc3)o2)cc1 (configuration not stated)	·	·	·	·	2%	·

From PubChem BioAssay
